An excerpt weighted towards active compounds, which were near 9.6% of everything screened.
USP30 inh: inhibitors of human USP30 deubiquitinase; Ubiquitin carboxyl-terminal hydrolase 30 (Homo sapiens), Q70CQ3; purified USP30, Ub-rhodamine cleavage fluorescence; inhibition, % at 25 µM; 47,000 compounds, 5.3% hits; AID 1645860, 2021
Target sequence (Q70CQ3 whole entry, looked up): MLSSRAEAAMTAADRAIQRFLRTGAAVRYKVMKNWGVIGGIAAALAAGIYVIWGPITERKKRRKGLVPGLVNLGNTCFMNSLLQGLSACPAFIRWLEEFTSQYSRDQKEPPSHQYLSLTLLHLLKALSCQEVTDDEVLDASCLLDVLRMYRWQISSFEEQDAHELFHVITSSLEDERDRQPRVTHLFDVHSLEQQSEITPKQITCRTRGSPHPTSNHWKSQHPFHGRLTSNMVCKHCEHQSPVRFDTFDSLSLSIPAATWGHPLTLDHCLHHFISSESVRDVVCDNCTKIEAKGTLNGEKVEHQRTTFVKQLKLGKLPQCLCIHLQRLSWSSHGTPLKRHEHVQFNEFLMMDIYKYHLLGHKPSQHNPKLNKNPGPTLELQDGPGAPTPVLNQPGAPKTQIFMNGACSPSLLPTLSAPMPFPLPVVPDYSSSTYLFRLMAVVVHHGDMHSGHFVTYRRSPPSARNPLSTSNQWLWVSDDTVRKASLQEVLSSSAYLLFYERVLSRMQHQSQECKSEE
USP17 block: inhibitors of human USP17 deubiquitinase | Ubiquitin carboxyl-terminal hydrolase 17-like protein 5 (Homo sapiens), A8MUK1 | purified USP17, Ub-rhodamine cleavage fluorescence, 3 h | inhibition, % at 50 µM | 47,000 compounds, 6.5% hits | AID 1645855, 2021
Numbers stand for hits; – = inactive; · = not tested or not shown. Cut-off read from the data, not from the text of the source: active = inhibition above about 30%; inactive = the rest.

SMILES | USP30 inh | USP17 block
CC(Nc1ccc(Oc2ccccc2)cc1)C(=O)Nc1ccc2c(c1)OCO2 (stereo not drawn) | 30.1 | –
O=C1N(c2cccnc2)C(=O)C2(Cc3ccccc3)CCNCCN12 (stereo not drawn) | – | –
O=C(CCc1nnc2n(Cc3ccccc3)c(=O)c3ccccc3n12)N1CCN(c2ccccn2)CC1 | 60 | 35
CCN1C(=O)C(C)(C(=O)NCc2ccccc2C)Oc2cccnc21 (stereo not drawn) | – | ·
O=C(CC1CCOCC1)N1CCCC(c2ccc3cn[nH]c3n2)C1 (stereo not drawn) | – | –
Cc1nnc2n1CCN(C(=O)c1ccc3ccccc3n1)C2 | – | –
CC1CCN(C(c2ccc(Cl)cc2)c2nnnn2CCc2ccccc2)CC1 (stereo not drawn) | – | –
Cc1cccc(C(=O)N(Cc2ccccn2)c2nc3ccc(F)cc3s2)c1 | – | –
COc1ccc(/C=C(/C#N)c2c[nH]c3ccccc23)cc1 | – | –
CNc1cc(C2CCCN2C(=O)c2noc3c2CCCC3)ccn1 (stereo not drawn) | · | –
COc1cccc(C2C3=C(NCCN=C3c3ccccc3)C(=O)N2c2ccccc2)c1 (stereo not drawn) | – | –
O=S(=O)(c1ccccc1)N1CCCN(CCn2cccn2)CC1 | – | –
Cc1ccc(-n2nnc(C(=O)Nc3ccccc3)c2C)cc1 | – | 49
Cc1cnc(C(=O)N2CCC(c3nc4ccccc4cc3C(=O)N3CCCC3)CC2)cn1 | – | –
O=C(Nc1ccc(F)c(F)c1)c1cc2n(n1)CCCC2 | – | ·
COc1ccccc1-n1c(SCC(=O)N2CCc3ccccc32)nnc1-c1ccncc1 | – | –
Cc1cccc(NC(=O)Nc2cccc(-c3nnc(-c4ccccc4)o3)c2)c1 | – | –
CCOC(=O)c1cc(-c2ccc(C)cc2)n(CCC(=O)Nc2ncccc2C)c1C | – | –
CC(=O)Nc1cccc(NC(=O)COc2cccc3ccc(N4CCCC4)nc23)c1 | – | 53
COCCN1C(=O)C[C@@H]2[C@H]1CCN2C(=O)c1cncc(C)c1 | 31 | –
Cc1ccc(NC(=O)c2cc(-c3ccncc3)n[nH]2)cc1Cl | – | –
COc1ccc(NC(=O)C2CC2)cc1NS(=O)(=O)c1ccc(F)cc1 | – | –
C=C1CCC[C@]2(C)C[C@H]3OC(=O)C(CNCCc4ccc(F)cc4)[C@H]3CC12 (stereo partly drawn) | – | –
Cc1cn[nH]c1C1CCCN(C(=O)CCc2cc(Cl)no2)C1 (stereo not drawn) | – | –
NS(=O)(=O)c1cc(C(=O)OCC(=O)Nc2ccc(N3CCOCC3)cc2)ccc1Cl | – | 34
SMILES | USP30 inh | USP17 block
O=c1[nH]c(C2CCN(S(=O)(=O)c3cccc4ccccc34)CC2)nc2c1nnn2Cc1ccccc1Cl | 31 | –
Cc1noc(C)c1COc1cccc(C(=O)Nc2cc(Cl)ccc2-n2cncn2)c1 | – | 38
COCCCNC(=O)c1ccc(N2CCOc3ccccc32)s1 | – | –
COc1ccc(C(=O)N(Cc2ccccc2)C(C)(C)c2ccccc2)c(OC)c1 | 44 | –
Cc1ccc(S(=O)(=O)N2CC[C@@H]3[C@H](CC2)N(C)CCS3(=O)=O)cc1 | – | –
O=C(c1ccccc1)N1CCN(c2[nH]ncc2-c2ccncc2)CC1 | – | –
CCOc1cc2[nH]c(=O)n(CCC(=O)NCCc3ccc(OC)c(OC)c3)c(=O)c2cc1OCC | – | –
COc1ccc(CCNC(=O)Cn2c(=O)n(-c3cccc(C)c3)c(=O)c3ccccc32)cc1OC | – | –
O=c1c2nnn(Cc3ccccc3)c2ncn1Cc1nc(-c2cccc(Cl)c2)no1 | 36 | –
O=C(Cn1cc(S(=O)(=O)N2CCCCC2)ccc1=O)Nc1ccccc1 | – | –
CC1CC(C)CN(c2ncc3c(n2)CC(c2ccco2)CC3=O)C1 (stereo not drawn) | – | –
Cc1ccc(Cn2nnc3c(=O)[nH]c(C4CCN(S(=O)(=O)c5ccc(S(=O)(=O)NC6CC6)cc5)CC4)nc32)cc1 | 43 | –
CCc1cccc(NC(=O)c2nc3ccccc3n(C)c2=O)c1 | 85.7 | 57.6
O=S(=O)(CCN1CCN(Cc2ccccc2)CC1)c1ccc(F)cc1 | – | –
COc1cc(C(=O)Nc2cc(-c3ccc(F)c(F)c3)no2)cc(OC)c1OC | – | –
CC1=C(C(=O)Nc2ccccc2)C(c2sccc2C)n2ncnc2N1 (stereo not drawn) | – | –
CC1CCN(c2ccc(N3CCC(C(=O)NC4CCCCC4)CC3)nn2)CC1 | – | –
COc1ccc2c(c1)CCc1c-2n[nH]c1C(=O)NC1CCN(Cc2ccccc2)CC1 | – | –
CC(=O)CCSc1nnc(-c2c[nH]c3ccccc23)n1C1CC1 | – | –
Cc1ccc(Cn2c(=O)c3ncccc3n(CC(=O)OCc3ccccc3)c2=O)cc1 | – | –
COc1cc(C2C3(O)CC4C[C@]2(O)[C@](O)(C(=O)O4)[C@H]3C(=O)c2ccccc2)oc(=O)c1 (stereo partly drawn) | – | –
Cc1ccc2c(Nc3ccccc3)c(-c3nc(C4CC4)no3)cnc2n1 | – | –
CN(C(=O)CN1CCCC1c1cnn(C)c1)C1(C#N)CCCCC1 (stereo not drawn) | – | –
O=S(=O)(NC1CC1)c1ccc(S(=O)(=O)N2CCCC3(CCCCC3)C2)cc1 | 41 | ·
CCc1ccc(NC(=O)c2nnn(-c3ccc(C)cc3)c2C)cc1 | – | –
